This is part of a sample that, as a whole, favours compounds with a hit. Of some 79,000 tested, about 15% had one in any assay. A number with no mark means an inactive call. The source made the active and inactive calls. Rule as the data show it: active = growth inhibition above about 70%; inactive = the rest.
Assay: NCI Yeast Anticancer Drug Screen. Data for the sgs1 strain (AID 173);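 also: 0% = growth of vehicle-only control cultures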
Conditions: S. cerevisiae sgs1 mutant, stronger effect = higher value
Method: Growth inhibition of yeast strains with defined genetic alterations is measured as a screen for potential anti-cancer activity. Selected strains with alterations in DNA damage repair or cell cycle control were exposed to compounds and growth inhibition was measured relative to vehicle treated controls. The strain used in this assay is sgs1

SMILES | growth inhibition (at 1.2 µM) [%] | growth inhibition (at 3.7 µM) | growth inhibition (at 11.0 µM) | growth inhibition (at 33.0 µM) | growth inhibition (at 100.0 µM)
CC(NCCN(C)C)C1CCC2C3CCc4cc(O)ccc4C3CCC12C (stereo not given) | 3 | 9% | 42% | 87% (active) | 96% (active)
COc1cc(/C=C2\CCC/C(=C\c3ccc(O)c(OC)c3)C2=O)ccc1O | -15 | -10% | 3% | 5% | -6%
C=C(C(=C)n1nnc(C(=O)OC)c1C(=O)OC)n1nnc(C(=O)OC)c1C(=O)OC | 0 | -1% | -2% | 0% | 0%
Cc1cc(N(CCOS(C)(=O)=O)CCOS(C)(=O)=O)ccc1C=Nc1ccc(-c2nc(Cc3ccccc3)sc2C)cc1 | 3 | 15% | 66% | 94% (active) | 98% (active)
CC(C)CN(CC(C)C)C(=O)c1ccc(Cl)c(Cl)c1 | 0 | 3% | 5% | 62% | 99% (active)
Cc1csc(=S)n1OC(=O)NC1CCCCC1 | -42 | 98% (active) | 99% (active) | 100% (active) | 99% (active)
COC1=C(OC)C(=O)C(Sc2ccc3ccccc3c2)=CC1=O | -25 | -17% | 23% | 93% (active) | 93% (active)
CCOC(=O)C#Cc1ccc([N+](=O)[O-])cc1 | 1 | 0% | 5% | 6% | 15%
